PubChem BioAssay
For part of these data: Potency and affinity values are given separately. The source made the active and inactive calls. Unless noted, the rule behind the calls is not given here.

What was measured:
[1] = antimalarial activity against Dd2 strain (AID 2302;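 active = growth inhibition above 50% at the single 2 µM test dose, taken to imply half-maximal potency below 2 µM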;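 note: 0% = DMSO untreated growth and 100% = chloroquine plus artemisinin killed control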); conditions: P. falciparum Dd2 in RBCs, LDH growth readout, 72 h; at 2 µM; active compounds read high
[2] = HepG2 cytotoxicity, primary screen, cytotoxicity control for P. falciparum antimalarial project, cell-based, ATP luminescence (AID 2303;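 active = inhibition above 50%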;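 note: 0% = DMSO wells and 100% = digitonin-killed cells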); conditions: HepG2 viability, 24-48 h, at 10 µM, active compounds read high
[3] = target: L-lactate dehydrogenase (Plasmodium falciparum (isolate CDC / Honduras)) (UniProt Q27743); experiment: PfLDH activity inhibition – cell lysate, 3D7 strain, counter-screen for P. falciparum growth inhibition project (AID 2304);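 note: 0% = vehicle and 100% = reference inhibitor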; conditions: P. falciparum 3D7 crude extract, LDH APAD/NBT absorbance; at 2 µM; active compounds read high
[4] = inhibition of 3D7 malaria parasite growth – strain 3D7 (AID 2306);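 note: 0% = DMSO wells and 100% = chloroquine plus artemisinin control wells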; conditions: P. falciparum 3D7 erythrocytic growth, LDH absorbance, 72 h; at 2 µM; active compounds read high
[5] = target: Calcium-dependent protein kinase 1 (Plasmodium falciparum (isolate 3D7)) (UniProt P62344); experiment: PfCDPK1 kinase inhibitors, biochemical, TCAMS library (AID 1159585; cut-off not given, nearly all actives have IC50 up to about 0.98 µM;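 note: inhibitors leave more ATP so luminescence rises with inhibition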); conditions: recombinant PfCDPK1, Kinase-Glo ATP depletion luminescence
[6] = target: Plasmodium falciparum protein kinase 6 (PK6, PF3D7_1337100) (UniProt Q8IDW1); experiment: PfPK6 kinase inhibitors, biochemical, TCAMS library (AID 1159586); conditions: recombinant PfPK6, Kinase-Glo ATP depletion luminescence
[7] = target: Protein kinase 7 (PK7), Plasmodium falciparum 3D7 (PF3D7_0213400) (UniProt Q7YTF7); experiment: inhibition of Plasmodium PK7 catalytic activity – biochemical, TCAMS antimalarial set, Kinase-Glo luminescence (AID 1159587); conditions: recombinant PfPK7, Kinase-Glo ATP depletion luminescence
[8] = target: Calcium-dependent protein kinase 4 (Plasmodium falciparum (isolate 3D7)) (UniProt Q8IBS5); experiment: PfCDPK4 kinase inhibitors, biochemical, TCAMS library (AID 1159588; cut-off not given, nearly all actives have IC50 up to about 0.91 µM); conditions: recombinant PfCDPK4, Kinase-Glo ATP depletion luminescence
Calcium-dependent protein kinase 4 (Plasmodium falciparum (isolate 3D7)), sequence (Q8IBS5 whole entry, looked up): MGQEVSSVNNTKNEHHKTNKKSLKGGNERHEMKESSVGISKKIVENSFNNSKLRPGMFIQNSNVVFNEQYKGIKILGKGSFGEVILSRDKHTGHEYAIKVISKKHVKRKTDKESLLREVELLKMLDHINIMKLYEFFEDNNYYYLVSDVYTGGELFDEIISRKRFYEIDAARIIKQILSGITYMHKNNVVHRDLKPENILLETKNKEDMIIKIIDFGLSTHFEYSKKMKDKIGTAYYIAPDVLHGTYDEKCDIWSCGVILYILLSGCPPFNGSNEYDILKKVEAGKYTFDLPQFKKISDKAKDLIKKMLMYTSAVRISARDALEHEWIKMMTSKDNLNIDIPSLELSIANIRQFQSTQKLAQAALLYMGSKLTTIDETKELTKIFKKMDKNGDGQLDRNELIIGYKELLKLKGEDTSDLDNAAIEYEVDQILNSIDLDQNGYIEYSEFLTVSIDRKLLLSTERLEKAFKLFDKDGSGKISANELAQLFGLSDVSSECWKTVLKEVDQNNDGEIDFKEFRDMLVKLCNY

L-lactate dehydrogenase (Plasmodium falciparum (isolate CDC / Honduras)), sequence (Q27743 whole entry, looked up): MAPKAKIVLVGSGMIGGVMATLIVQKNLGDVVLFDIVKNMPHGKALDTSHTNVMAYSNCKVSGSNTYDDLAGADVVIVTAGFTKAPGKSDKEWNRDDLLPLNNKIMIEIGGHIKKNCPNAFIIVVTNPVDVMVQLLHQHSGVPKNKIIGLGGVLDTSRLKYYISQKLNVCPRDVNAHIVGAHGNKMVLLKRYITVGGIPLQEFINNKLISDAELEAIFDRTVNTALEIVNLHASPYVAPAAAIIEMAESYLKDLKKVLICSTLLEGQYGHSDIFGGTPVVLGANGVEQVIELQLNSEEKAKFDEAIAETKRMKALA
Plasmodium falciparum protein kinase 6 (PK6, PF3D7_1337100), sequence (Q8IDW1 1-305): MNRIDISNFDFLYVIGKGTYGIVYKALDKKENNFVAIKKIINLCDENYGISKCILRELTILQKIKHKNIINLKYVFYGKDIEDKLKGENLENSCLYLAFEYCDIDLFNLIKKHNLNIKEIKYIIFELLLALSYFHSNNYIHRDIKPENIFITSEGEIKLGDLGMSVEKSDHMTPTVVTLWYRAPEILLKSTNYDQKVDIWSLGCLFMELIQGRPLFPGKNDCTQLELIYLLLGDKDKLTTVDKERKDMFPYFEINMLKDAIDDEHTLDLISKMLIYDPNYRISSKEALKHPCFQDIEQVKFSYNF
Protein kinase 7 (PK7), Plasmodium falciparum 3D7 (PF3D7_0213400), sequence (Q7YTF7 1-343): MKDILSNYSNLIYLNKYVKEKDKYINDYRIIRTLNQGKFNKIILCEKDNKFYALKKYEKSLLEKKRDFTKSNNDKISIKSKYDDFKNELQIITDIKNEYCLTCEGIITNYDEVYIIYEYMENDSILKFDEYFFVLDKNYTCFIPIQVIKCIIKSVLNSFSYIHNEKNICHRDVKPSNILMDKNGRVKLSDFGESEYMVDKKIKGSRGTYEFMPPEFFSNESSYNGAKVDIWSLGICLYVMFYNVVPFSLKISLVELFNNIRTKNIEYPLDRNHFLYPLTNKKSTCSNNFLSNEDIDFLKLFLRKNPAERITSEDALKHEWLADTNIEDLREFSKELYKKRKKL
Calcium-dependent protein kinase 1 (Plasmodium falciparum (isolate 3D7)), sequence (P62344 whole entry, looked up): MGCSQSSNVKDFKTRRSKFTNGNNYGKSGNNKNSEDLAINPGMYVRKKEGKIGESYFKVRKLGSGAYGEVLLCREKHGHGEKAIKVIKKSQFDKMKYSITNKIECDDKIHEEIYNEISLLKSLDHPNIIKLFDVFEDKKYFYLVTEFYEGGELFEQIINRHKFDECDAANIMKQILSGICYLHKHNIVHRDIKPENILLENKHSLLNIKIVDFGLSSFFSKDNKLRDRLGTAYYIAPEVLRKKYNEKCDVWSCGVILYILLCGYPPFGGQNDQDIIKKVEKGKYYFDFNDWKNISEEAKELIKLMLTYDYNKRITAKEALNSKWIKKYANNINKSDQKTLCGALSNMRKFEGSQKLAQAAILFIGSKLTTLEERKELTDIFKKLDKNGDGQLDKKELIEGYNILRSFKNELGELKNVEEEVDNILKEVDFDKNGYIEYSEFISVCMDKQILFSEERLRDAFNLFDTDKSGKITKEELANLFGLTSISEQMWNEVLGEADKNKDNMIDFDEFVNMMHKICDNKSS

COc1ccc(NCCCNc2ccnc3ccccc23)cc1
inactive: growth inhibition [1] 17% | inhibition [2] 34% | inhibition [3] 2% | outcome [5] | outcome [6] | outcome [7] | outcome [8]
active: growth inhibition [4] 88%

Cc1ccc2nc(-c3ccc(C(=O)NC4CCN(Cc5ccccc5)CC4)s3)[nH]c2c1
active: growth inhibition [1] 83% | growth inhibition [4] 97%
inactive: inhibition [2] 13% | inhibition [3] -5% | outcome [5] | outcome [6] | outcome [7] | outcome [8]

N=C(N)c1ccc(-c2cc(-c3cccc(C(=N)N)c3)on2)cc1
inactive: growth inhibition [1] 45% | inhibition [2] 7% | inhibition [3] 2% | outcome [5] | outcome [6] | outcome [7] | outcome [8]
active: growth inhibition [4] 96%

COc1ccc2nccc([C@@H](O)CN3CCC(NCc4cc5cccc(O)c5c(=O)[nH]4)CC3)c2c1
inactive: inhibition [2] 8% | inhibition [3] 3% | outcome [5] | outcome [6] | outcome [7] | outcome [8]
active: growth inhibition [1] 66% | growth inhibition [4] 99%

O=C(/C=C/c1ccc(Cl)c(Cl)c1)NCCCCCN1CCC(CCCNC(=O)Nc2ccc(C(F)(F)F)cc2)CC1
inactive: growth inhibition [1] 19% | inhibition [2] -2% | inhibition [3] -7% | outcome [5] | outcome [6] | outcome [7] | outcome [8]
active: growth inhibition [4] 91%

COc1ccc2nccc([C@@H](O)CN3CCC(NCc4ccc5c(c4)NC(=O)C(C)S5)CC3)c2c1 (some centres not stated)
active: growth inhibition [1] 72% | growth inhibition [4] 99%
inactive: inhibition [2] 7% | inhibition [3] 2% | outcome [5] | outcome [6] | outcome [7] | outcome [8]

O=C1OC2(CCN(Cc3cccc(-c4ncc[nH]4)c3)CC2)CN1CCNCc1ccccc1
inactive: growth inhibition [1] -1% | inhibition [2] -8% | inhibition [3] -1% | outcome [5] | outcome [6] | outcome [7] | outcome [8]
active: growth inhibition [4] 94%

Cc1ccc(S(=O)(=O)/N=C(\N)NC(N)=O)cc1
inactive: growth inhibition [1] 2% | inhibition [2] 26% | inhibition [3] 1% | outcome [5] | outcome [6] | outcome [7] | outcome [8]
active: growth inhibition [4] 94%

Fc1cc(Cl)ccc1Nc1ccnc2cc(-c3ccc(CN4CCCCC4)o3)ccc12
inactive: inhibition [2] 16% | inhibition [3] -1% | outcome [5] | outcome [6] | outcome [7] | outcome [8]
active: growth inhibition [1] 99% | growth inhibition [4] 100%

CN1CCC[C@H]1COc1ccc(CN2CC[C@H](NC(=O)c3ccc(Cl)c(Cl)c3)C2)c2ccccc12
active: growth inhibition [1] 98% | growth inhibition [4] 101%
inactive: inhibition [2] 47% | inhibition [3] -3% | outcome [5] | outcome [6] | outcome [7] | outcome [8]

Cc1cccc(C)c1C1CCN(CCCCNC(=O)c2cc3ccccc3[nH]2)CC1
inactive: growth inhibition [1] 18% | inhibition [2] 46% | inhibition [3] 4% | outcome [5] | outcome [6] | outcome [7] | outcome [8]
active: growth inhibition [4] 90%

COc1ccc(N2CCN(c3nc(Nc4ccc(NC(C)=O)cc4)nc(N4CCCC4)n3)CC2)cc1
inactive: growth inhibition [1] 38% | inhibition [2] -7% | inhibition [3] -2% | outcome [5] | outcome [6] | outcome [7] | outcome [8]
active: growth inhibition [4] 91%

O=C(Nc1ccc(OC2CCN(Cc3ccc(F)cc3)C2)c(Cl)c1)c1cccs1 (configuration not stated)
inactive: inhibition [2] 21% | inhibition [3] 2% | outcome [5] | outcome [6] | outcome [7] | outcome [8]
active: growth inhibition [1] 97% | growth inhibition [4] 98%

Cc1[nH]c(C)c(-c2cccc(-c3ccc(OC(F)(F)F)cc3)c2)c(=O)c1Br
active: growth inhibition [1] 96% | growth inhibition [4] 97%
inactive: inhibition [2] 45% | inhibition [3] 0% | outcome [5] | outcome [6] | outcome [7] | outcome [8]

Cc1c(CN2CCC(N3CCC(C(=O)NC4CC4)CC3)CC2)[nH]c2c(Cl)cccc12
active: growth inhibition [4] 92%
inactive: growth inhibition [1] 3% | inhibition [2] 22% | inhibition [3] 1% | outcome [5] | outcome [6] | outcome [7] | outcome [8]

O=C(Nc1cccc(CN2CCCN(Cc3cccc(O)c3)CC2)c1)c1ccc(Cl)c(Cl)c1
active: growth inhibition [1] 79% | growth inhibition [4] 102%
inactive: inhibition [2] 25% | inhibition [3] 2% | outcome [5] | outcome [6] | outcome [7] | outcome [8]

CSCCC(C(=O)O)N1C(=O)c2ccccc2C1=O (configuration not stated)
inactive: growth inhibition [1] -3% | inhibition [2] -4% | inhibition [3] -1% | outcome [5] | outcome [6] | outcome [7] | outcome [8]
active: growth inhibition [4] 91%

CN(C)c1ccc(-c2ccc(C(=O)NC3CCN(Cc4ccc(C(C)(C)C)cc4)CC3)s2)cc1
inactive: inhibition [2] 35% | inhibition [3] -4% | outcome [5] | outcome [6] | outcome [7] | outcome [8]
active: growth inhibition [1] 59% | growth inhibition [4] 95%

CC(C)CCCC(C)(C)NC[C@@H](O)[C@H](Cc1ccccc1)NC(=O)c1cccc(OCC2CC2)c1
active: growth inhibition [1] 91% | inhibition [2] 99% | growth inhibition [4] 96%
inactive: inhibition [3] 3% | outcome [5] | outcome [6] | outcome [7] | outcome [8]

c1ccc(-c2[nH]c3ccccc3c2CN2CCC(N3CCCCC3)CC2)nc1
inactive: inhibition [2] 13% | inhibition [3] -3% | outcome [5] | outcome [6] | outcome [7] | outcome [8]
active: growth inhibition [1] 82% | growth inhibition [4] 101%

COc1ccc2nccc([C@@H](O)CN3CCC(NC(=O)C(c4cc5ccccc5o4)N4CCN(c5ccccc5OC)CC4)CC3)c2c1 (some centres not stated)
active: growth inhibition [1] 83% | growth inhibition [4] 99%
inactive: inhibition [2] 14% | inhibition [3] -5% | outcome [5] | outcome [6] | outcome [7] | outcome [8]

COc1cc(Nc2nccc(N3CCC(NC(=O)Nc4ccc5c(c4)OCO5)C3)n2)cc(OC)c1OC (configuration not stated)
active: growth inhibition [1] 74% | growth inhibition [4] 96%
inactive: inhibition [2] 9% | inhibition [3] -1% | outcome [5] | outcome [6] | outcome [7] | outcome [8]

O=C(NCCN1CCCC1)c1cccc(-c2ccc(-c3nc4ccc(F)cc4[nH]3)cc2)c1
inactive: inhibition [2] 33% | inhibition [3] -3% | outcome [5] | outcome [6] | outcome [7] | outcome [8]
active: growth inhibition [1] 85% | growth inhibition [4] 99%

O=C(NCc1ccc(F)cc1)Nc1ccc(-c2cccc(-c3nc4ccc(C(F)(F)F)cc4[nH]3)c2)cc1
active: growth inhibition [1] 92% | growth inhibition [4] 101%
inactive: inhibition [2] 41% | inhibition [3] 3% | outcome [5] | outcome [6] | outcome [7] | outcome [8]

CCN(CC)CC(O)CNc1c2ccc([N+](=O)[O-])cc2nc2cc(OC)c(OC)cc12 (configuration not stated)
inactive: inhibition [3] -4% | outcome [5] | outcome [6] | outcome [7] | outcome [8]
active: growth inhibition [1] 100% | inhibition [2] 78% | growth inhibition [4] 100%

c1ccc(CCNc2ccnc(Nc3ccc4cn[nH]c4c3)n2)cc1
inactive: inhibition [3] -3% | outcome [5] | outcome [6] | outcome [7] | outcome [8]
active: growth inhibition [1] 100% | inhibition [2] 54% | growth inhibition [4] 101%

O=C(N[C@H]1CCN(CCc2ccc(O[C@H]3CCNC3)c(Cl)c2)C1)c1ccc(Cl)c(Cl)c1
active: growth inhibition [4] 101%
inactive: growth inhibition [1] -1% | inhibition [2] 26% | inhibition [3] 2% | outcome [5] | outcome [6] | outcome [7] | outcome [8]

CCOC(=O)c1ccc(NC(=O)NNC(=O)c2ccc(CCN3CCC(c4nc(COCC(F)(F)F)c(-c5ccc(F)cc5)o4)CC3)cc2)cc1
inactive: inhibition [2] 10% | inhibition [3] 0% | outcome [5] | outcome [6] | outcome [7] | outcome [8]
active: growth inhibition [1] 67% | growth inhibition [4] 103%

COc1cc2c(cc1NC(=O)CN1CCN(C(=O)c3ccco3)CC1)oc1ccccc12
inactive: inhibition [2] 13% | inhibition [3] -2% | outcome [5] | outcome [6] | outcome [7] | outcome [8]
active: growth inhibition [1] 96% | growth inhibition [4] 96%

CC(=O)c1c(Cc2cccc(C(F)(F)F)c2)c[nH]c1C
active: growth inhibition [1] 92% | growth inhibition [4] 94%
inactive: inhibition [2] 6% | inhibition [3] 7% | outcome [5] | outcome [6] | outcome [7] | outcome [8]

COc1ccc(CCN(C)CCOc2ccc(NC(=O)c3ccc([N+](=O)[O-])c4c(=O)c5ccccc5[nH]c34)cc2)cc1OC
inactive: growth inhibition [1] 25% | inhibition [2] 38% | inhibition [3] -2% | outcome [5] | outcome [6] | outcome [7] | outcome [8]
active: growth inhibition [4] 91%

Cc1cc(N[C@@H](Cc2ccccc2)C(=O)NCCc2ccccc2)nc(NCCc2cccs2)n1
inactive: inhibition [2] 12% | inhibition [3] 4% | outcome [5] | outcome [6] | outcome [7] | outcome [8]
active: growth inhibition [1] 84% | growth inhibition [4] 99%

O=[N+]([O-])c1cc(C=NNc2nc3nonc3nc2Nc2ccc(F)cc2)c(Cl)cc1Cl
active: growth inhibition [4] 98%
inactive: growth inhibition [1] 13% | inhibition [2] 5% | inhibition [3] -4% | outcome [5] | outcome [6] | outcome [7] | outcome [8]

Cc1ccccc1C1CCN(C2CCC(NC(=O)c3ccc(-c4ccccc4)s3)CC2)CC1 (configuration not stated)
inactive: inhibition [2] 26% | inhibition [3] 0% | outcome [5] | outcome [6] | outcome [7] | outcome [8]
active: growth inhibition [1] 84% | growth inhibition [4] 101%

COc1ccc(CC(=O)NC(CCN2CCC3(CC2)CN(S(C)(=O)=O)c2ccccc23)c2ccc(Cl)c(Cl)c2)cc1OC (configuration not stated)
active: growth inhibition [1] 77% | growth inhibition [4] 92%
inactive: inhibition [2] 10% | inhibition [3] 7% | outcome [5] | outcome [6] | outcome [7] | outcome [8]

Cn1c(NC(=O)CCCCCNC(=O)c2ccc(O)c(-c3ccc(Cl)c(Cl)c3)c2)nc2ccccc21
active: growth inhibition [1] 55% | growth inhibition [4] 100%
inactive: inhibition [2] -6% | inhibition [3] 7% | outcome [5] | outcome [6] | outcome [7] | outcome [8]

COc1ccc(N2CCN(c3nc(N)c4cc(OC)c(OC)cc4n3)CC2C)cc1 (configuration not stated)
active: growth inhibition [4] 95%
inactive: growth inhibition [1] 0% | inhibition [2] 8% | inhibition [3] 0% | outcome [5] | outcome [6] | outcome [7] | outcome [8]

COc1ccc(CCNCCCCCCNCCc2ccccc2Cl)cc1OC
inactive: growth inhibition [1] 3% | inhibition [2] 13% | inhibition [3] -1% | outcome [5] | outcome [6] | outcome [7] | outcome [8]
active: growth inhibition [4] 96%

O=C(NOCCOc1ccccc1)c1ccccc1
active: growth inhibition [4] 98%
inactive: growth inhibition [1] 0% | inhibition [2] 0% | inhibition [3] -1% | outcome [5] | outcome [6] | outcome [7] | outcome [8]
